{
  "source": "PubChem BioAssay (EPA / NIEHS)",
  "note": "Calls of active or inactive are those of the source. Rule for the calls: active = hit-call score of the fitted dose curve at least 0.9, where 1 is the maximum; inactive = score below 0.9.",
  "data": [
    {"target": "X-box-binding protein 1 (Homo sapiens) (UniProt P17861)", "sequence (P17861 whole entry, looked up)": "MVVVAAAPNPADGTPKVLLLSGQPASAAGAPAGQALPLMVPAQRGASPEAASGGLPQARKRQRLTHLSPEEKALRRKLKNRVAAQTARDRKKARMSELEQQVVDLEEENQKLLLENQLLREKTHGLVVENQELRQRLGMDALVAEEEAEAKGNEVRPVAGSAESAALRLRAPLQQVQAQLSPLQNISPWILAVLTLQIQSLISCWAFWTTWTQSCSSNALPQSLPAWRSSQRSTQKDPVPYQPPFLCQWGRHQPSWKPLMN", "assay": "ATG_Xbp1_CIS: Attagene CIS-FACTORIAL HepG2 Assay for human X-box Binding Protein 1 (XBP1) (AID 2282972)", "conditions": "HepG2 XBP1 cis-element reporter, Attagene multiplex; actives raise or lower the signal", "protocol": "ATG_CIS is a cell-based, multiplexed-readout assay that uses HepG2, a human liver cell line, with measurements taken at 24 hours after chemical dosing in a 24-well plate.ATG_Xbp1_CIS is one of 52 assay component(s) measured or calculated from the ATG_CIS assay. It is designed to make measurements of mRNA induction, a form of inducible reporter, as detected with fluorescence intensity signals by Reverse transcription polymerase chain reaction (RT-PCR) and Capillary electrophoresis technology.Data from the assay component ATG_Xbp1_CIS was analyzed into 1 assay endpoint. This assay endpoint, ATG_Xbp1_CIS, was analyzed with bidirectional fitting relative to DMSO as the negative control and baseline of activity. Using a type of inducible reporter, measures of mRNA for gain or loss-of-signal activity can be used to understand the reporter gene at the transcription factor-level as they relate to the gene XBP1. Furthermore, this assay endpoint can be referred to as a primary readout, because this assay has produced multiple assay endpoints where this one serves a reporter gene function. To generalize the intended target to other relatable targets, this assay endpoint is annotated to the dna binding intended target family, where the subfamily is basic leucine zipper.\nHuman liver HepG2 cells are transiently transfected with multiple reporter transcription units (MRTUs) in 6-well plates using FuGene 6 reagent (Roche; 3 ml FuGene/1 mg DNA). The MRTU constructs are regulated by a cis-regulating element (promoter). […] A major difference between the CIS and TRANS system is that in CIS activities of endogenous TFs are measured, whereas the TRANS assay evaluates changes in activities of exogenous, chimeric NR-Gal4 proteins. […] At the end of 24 hour incubation, total RNA was isolated using TriZol reagent (Invitrogen). The isolated RNA is then reverse-transcribed using oligo(dT) primer and Mo-MLV reverse transcriptase (Invitrogen) with DNAse I (Ambion) treatment for 30 min. The one-tenth of the produced cDNA was amplified by PCR using Taq DNA polymerase (Invitrogen) and two reporter sequence-specific primers. The PCR products were fluorescently labeled by primer extension with 6-arboxyfluorescein (6-FAM) 5'-labeled reporter sequence-specific primer (2 min at 95 C, 20 s at 68 C and 10 min at 72 C) and these products were digested with 5U of HpaI (New England Biolabs) for 2h at 37 C. The fragments were purified using Qiaquick PCR columns (Qiagen), analyzed on an ABI 3130xL genetic analyzer (Applied Biosystems) with peak positions identified by using a set of X-rhodamine (ROX)-labeled MapMarker1000 molecular weight standards (BioVentures). The raw capillary electrophoresis data was processed using Attagraph software (Attagene).", "values": [
      {"smiles": "CC(C)(N)CO", "outcome": "inactive"},
      {"smiles": "O=C(O)C[C@H](O)C[C@H](O)/C=C/c1c(C2CC2)nc2ccccc2c1-c1ccc(F)cc1", "outcome": "inactive"},
      {"smiles": "Nc1cc(Cl)c(O)c(Cl)c1", "outcome": "inactive"},
      {"smiles": "O=C(Oc1ccccc1)c1ccc(O)cc1", "outcome": "inactive"},
      {"smiles": "Cc1cccc(C)c1[N+](=O)[O-]", "outcome": "inactive"},
      {"smiles": "CC(C)=CCCC(C)=CCCC(C)=CCO", "outcome": "inactive"},
      {"smiles": "C=C(C)C(=O)NCCCN(C)C", "outcome": "inactive"},
      {"smiles": "Cc1ccccc1C=O", "outcome": "inactive"},
      {"smiles": "OC1C(O)C(O)C(O)C(O)C1O", "note": "(stereo not given)", "outcome": "inactive"},
      {"smiles": "CCCCCC(CO)CCC", "note": "(stereo not given)", "outcome": "inactive"},
      {"smiles": "CC1CC(OC(=O)c2ccccc2O)CC(C)(C)C1", "note": "(stereo not given)", "outcome": "inactive"},
      {"smiles": "O=C(O)c1snc(Cl)c1Cl", "AC50": "140 µM (active)"},
      {"smiles": "CCCC/C=C\\CCCCCCCCCC=O", "outcome": "inactive"},
      {"smiles": "CCCc1c(OCCCOc2ccc(OCC(=O)O)cc2)ccc(C(C)=O)c1O", "outcome": "inactive"},
      {"smiles": "C=C(C)[C@@H]1CC[C@@H](C)C[C@@H]1O", "outcome": "inactive"},
      {"smiles": "CC(=O)OCCOC(C)=O", "outcome": "inactive"},
      {"smiles": "CCC/C=C/C=O", "outcome": "inactive"},
      {"smiles": "CC(=O)[O][Al][O]C(C)=O", "outcome": "inactive"},
      {"smiles": "C=C(C)C(=O)O", "outcome": "inactive"},
      {"smiles": "CC(=O)C=CC1=C(C)CCCC1(C)C", "outcome": "inactive"},
      {"smiles": "C[Si](O[Si](C)(C)C)O[Si](C)(C)C", "outcome": "inactive"},
      {"smiles": "Cc1ccc(C(C)C)cc1O", "outcome": "inactive"},
      {"smiles": "CCCCCNCCCCC", "outcome": "inactive"},
      {"smiles": "C=COCCOCCOCCOC=C", "outcome": "inactive"},
      {"smiles": "C=CC(C)(CCC=C(C)C)OC=O", "note": "(stereo not given)", "outcome": "inactive"},
      {"smiles": "COc1cc2ncnc(Nc3cccc(Cl)c3)c2cc1OC", "AC50": "8.13 µM (active)"},
      {"smiles": "O=c1[nH]c(=O)n([C@H]2CCCO2)cc1F", "outcome": "inactive"},
      {"smiles": "C=C(C)C(=O)OCCOC(=O)CC(C)=O", "outcome": "inactive"},
      {"smiles": "CCCCCCCCCC=O", "outcome": "inactive"},
      {"smiles": "O=C(O)COCCN1CCN(C(c2ccccc2)c2ccc(Cl)cc2)CC1", "note": "(stereo not given)", "outcome": "inactive"},
      {"smiles": "Nc1nc2ccc([N+](=O)[O-])cc2s1", "outcome": "inactive"},
      {"smiles": "O=C(O)CCCCC1CCSS1", "note": "(stereo not given)", "outcome": "inactive"},
      {"smiles": "COc1c(Cl)c(Cl)c(Cl)c(Cl)c1Cl", "outcome": "inactive"},
      {"smiles": "CCN(CC)CCOC(=O)c1ccc(N)cc1", "outcome": "inactive"},
      {"smiles": "COc1cc(C=O)ccc1OC(=O)C(C)C", "outcome": "inactive"},
      {"smiles": "CCCCCCCCCCCCCCCC(=O)OC[C@H](O)[C@H]1OC(=O)C(O)=C1O", "outcome": "inactive"},
      {"smiles": "CCCCNC(=O)NS(=O)(=O)c1ccc(N)cc1", "outcome": "inactive"},
      {"smiles": "CCCc1ccccc1O", "outcome": "inactive"},
      {"smiles": "O=C(Nc1ccccc1)c1cc([N+](=O)[O-])ccc1Cl", "AC50": "4.35 µM (active)"},
      {"smiles": "Cc1ccc(S)cc1", "AC50": "53.5 µM (active)"}
    ]}
  ]
}
